Compounds without any hit were thinned out: in the full panel of roughly 83,000, 20% have a hit.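 The test compound was applied at a single concentration to cells in 96-well plates for 48 hours, and percent growth was recorded.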 Unmarked numbers belong to inactive results. Active and inactive are the calls of the source.
The compounds below were run on HOP-62 NSCLC (assay: NCI-60 one-dose screen, 48 h (100 = growth as untreated, 0 = no growth, -100 = all killed)). Details: 10 µM unless noted.
Procedure: Growth inhibition of the HOP-62 human Non-Small Cell Lung tumor cell line is measured as a screen for anti-cancer activity. Cells are grown in 96 well plates and exposed to the test compound for 48 hours. Compounds are tested at a single concentration, which is 10^-5 M for most compounds. The reported endpoint is percent growth (GI% or GIPRCNT), where numbers from 0 - 100% represent growth inhibition, and numbers from -100% - 0 represent cell death. For example, a value of 40 represents 60% growth inhibition. A value of 0 means no net growth occurred over the course of the experiment. A value of -40 indicates 40% of cells at the beginning of the experiment died by the end of the experiment. A value of -100 means all cells are dead at the end of the experiment.
NCI-60 Human Tumor Cell Lines Screen was performed using the standard one-dose NCI protocol, which is described in more detail at https://dtp.cancer.gov/discovery_development/nci-60/default.htm.
Compounds with GIPRCNT values below 10 were considered active. Activity score was based on GIPRCNT using the following formula: […]
Score is 0 for GIPRCNT values of 100 or above, 50 for GIPRCNT values of 0, and 100 for GIPRCNT values of -100.
For `Clc1ccc(Cl)c(N=Cc2ccc3c(c2)OCO3)c1`, the growth was 101%. With `Cc1c(C(=O)CCl)c(=O)n(-c2ccccc2)n1C` the growth was 105%. `Cc1cccc(N=NC(=S)NNc2cccc(C)c2)c1` showed a growth of 101%. In the case of `CCN(CC)CC(=O)Nc1c(C)ccc(N)c1C`, the growth is reported as 94.2%. `COc1ccc(/C=C/C(=O)CCC(=O)O)cc1OC` was tested, and the growth was 91.4%. In the case of `COc1cc(C2CC(c3ccc(Cl)cc3)=NN2C(C)=O)ccc1Oc1ccnc2cc(Cl)ccc12` (stereo not given), the growth is reported as 23.1%. `OC(COCc1ccccc1)COCc1ccccc1` gave a growth of 106%. `CS(=O)(=O)c1ccc(C(=O)N/N=C/c2ccccc2O)cc1` gave a growth of 28.3%. In the case of `COc1ccc(Cl)cc1Nc1nc(C(F)(F)F)ccc1C(=O)NN`, the growth is reported as -30.8% (active). `S=C(Cc1ccccc1)N1CCN(c2ccccc2Cl)CC1` was tested, and the growth was 105%. In the case of `O=C(Nc1cccc(Cl)c1)Nc1ccccc1Cl`, the growth is reported as 101%. With `CCSCC1CC(O)(c2ccccc2)C(c2ccccc2)C(c2ccc(F)cc2)O1` (stereo not given) the growth was -13.3% (active). `COc1cc(OC)cc(-c2ccc(-c3ccc(C(=N)N)s3)s2)c1` was tested, and the growth was -88.1% (active). In the case of `CC1=C(/C=C/C(C)=C/C=C(C(=O)O)\C(C)=C\C(=O)O)C(C)(C)CCC1`, the growth is reported as 108%. `N/C(=N\OC(=O)c1ccccc1)C(Cc1ccccc1)C(=O)NOC(=O)c1ccccc1` (stereo not given) was tested, and the growth was 1.55% (active). With `CCCCCCCCCCCCCCCC1=NC(C)(C)CN1C(C)C` the growth was -77.4% (active). Compound `CCN(CC)c1ccc(/C=C2/NC(=O)NC2=O)cc1` has a growth of 53.4%. For `CCCC(CCC)(C(N)=O)C(=O)O`, the growth was 98.6%. Compound `CC(C)c1ccc2c(c1)CCC1C2CCCC1(C)NCc1ccccc1` (stereo not given) has a growth of 91%. In the case of `COc1ccc(C2=NNC(c3ccc(Oc4nc5c(c(=O)n(C)c(=O)n5C)n4C)c(OC)c3)C2)cc1` (stereo not given), the growth is reported as 101%. For `N=C(N)c1ccc(-c2ccc(-c3cccs3)s2)cc1F`, the growth was -96.2% (active). `CCOC(=O)Cc1cc(Br)c(OCc2ccccc2)c(Br)c1` was tested, and the growth was 96.4%. In the case of `CCOC(=O)c1ccc(NC(=O)CSC(N)=O)cc1`, the growth is reported as 113%. Compound `O=C(CC(=O)c1cccc(Cl)c1)c1cccc(Cl)c1` has a growth of 22.1%. `COc1cc(NCC(O)CN(CC(C)C)CC(C)C)c2ncccc2c1` (stereo not given) gave a growth of 84.8%. For `COc1ccc(-c2cc(C(=O)Nc3ccc(Br)cc3)nc3[nH]c(=O)sc23)cc1`, the growth was 72.7%. Compound `N=c1nc(N2CCCCC2)cc(N)n1O` has a growth of 101%. `Cn1cnc([N+](=O)[O-])c1S(=O)(=O)Oc1ccccc1` was tested, and the growth was 96.1%. `CCCNCCC(C)=O` gave a growth of 106%. In the case of `COc1ccc(/C=C/c2nc3ccccc3c(=O)n2-c2ccc(C#Cc3ccc(C(C)(C)C)cc3)cc2C)c(OC)c1`, the growth is reported as 112%. For `Clc1nnc2c3ccccc3ccn12`, the growth was 98.5%. `CS(=O)(=O)c1ccc(Cl)c([N+](=O)[O-])c1` was tested, and the growth was 105%. In the case of `CC(C)N(C(=S)SSC(=S)N(C(C)C)C(C)C)C(C)C`, the growth is reported as 104%. `COc1ccc(CC2c3cc(OC)c(OC)cc3CC[N+]2(C)CCC(=O)OCCCCCOC(=O)CC[N+]2(C)CCc3cc(OC)c(OC)cc3C2Cc2ccc(OC)c(OC)c2)cc1OC` (stereo not given) was tested, and the growth was 100%. With `CCN(CC)c1cc(C)c(Cc2c(OC)ccc3ccccc23)cc1C` the growth was 85%. Compound `c1ccc(-c2nnn(-c3ccccc3)n2)cc1` has a growth of 95.8%. For `Cn1c(=O)c2c(nc(N/N=C/c3ccccc3Cl)n2C)n(C)c1=O`, the growth was 112%. For `CC(C)(C)c1cc(C[P+](c2ccccc2)(c2ccccc2)c2ccccc2)cc(C(C)(C)C)c1O`, the growth was 8.73% (active). `COc1cccc(/C(C)=N/NC(=O)CSc2nc3ccccc3c(=O)n2CCc2ccc(S(N)(=O)=O)cc2)c1` was tested, and the growth was 35%. In the case of `COc1cc(C2CC(c3ccc(C)cc3)=NN2C=O)ccc1Oc1ccnc2cc(Cl)ccc12` (stereo not given), the growth is reported as 3.38% (active).

— PubChem BioAssay (NCI)
